Measurements taken from PubChem BioAssay (EPA / NIEHS).
Results filed as inconclusive are left out. Active and inactive are the calls of the source. How the source made its calls: active means hit-call score of the fitted dose curve at least 0.9, where 1 is the maximum; inconclusive means response in the unintended direction; inactive means score below 0.9.

Assay: ACEA_ER_AUC_viability: ACEA Biosciences xCELLigence Real-Time Cell Analysis on Estrogen Receptor Agonism for Viability (AID 2283782);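 further: continuous compound exposure with impedance area under curve over 80 h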
Description: ACEA_ER is a cell-based, single-readout assay that uses T47D, a human breast cell line, with measurements taken at 80 hours after chemical dosing in a 96-well plate, although TO2 (mc0.srcf) used a 384-well plate. Differences in plate size can be ignored given data normalization.ACEA_ER_AUC_viability is one of two assay component(s) measured or calculated from the ACEA_ER assay. It is designed to make measurements of real-time cell-growth kinetics, a form of growth reporter, as detected with electrical impedance signals by Real-Time Cell Electrode Sensor (RT-CES) technology.Data from the assay component ACEA_ER_AUC_viability was analyzed in the positive analysis fitting direction relative to DMSO as the negative control and baseline of activity. Using a type of growth reporter, loss-of-signal activity can be used to understand changes in the viability. Furthermore, this assay endpoint can be referred to as a secondary readout, because this assay has produced multiple assay endpoints where this one serves a viability function. To generalize the intended target to other relatable targets, this assay endpoint is annotated to the cell cycle intended target family, where the subfamily is cytotoxicity.
The xCELLigence system Multi-E-Plate stations were used to measure the time-dependent response to chemicals. Each compound was tested in an eight-point, 1:4 serial dilution series starting at a maximum final concentration of 100 uM. A maximum starting concentration of 0.5% DMSO was present in the 100 uM chemical samples and was diluted along with the test article dilution series. The screen was performed in biological duplicate using two separate, 96-well, E-Plates 96 for each dilution series (n = 2). Positive controls (MG132 and E2) and a negative control (assay media) were tested in quadruplicate on each testing plate. Then, 0.5% and 0.125% DMSO were tested in duplicates in each plate to serve as solvent controls for the 2 highest concentrations of testing compounds: 100 uM and 25 uM. Reference compounds were tested with 8 concentrations with 1:5 serial dilutions. All screening was carried out by ACEA Biosciences, Inc. (San Diego, CA). T-47D cells purchased from ATCC were maintained in RPMI1640 media supplemented with 10% characterized fetal bovine serum (FBS). Before screening, T-47D cells were preconditioned in assay medium: phenol red-free RPMI1640 supplemented with 10% charcoal-stripped FBS. Cells were then detached and seeded in E-Plates 96 in assay medium. After overnight monitoring of growth once every hour, compounds were added to […] cells and remained in the medium until the end of the experiment. Cellular responses were then recorded once every 5 min for the first 5 h, and once every hour for an additional 100 h.

SMILES	outcome	AC50
CC(C)(O)C(=O)c1ccc(OCCO)cc1	inactive	–
CC(C)=CCCC(C)=CC(=O)O	inactive	–
CC(C)(CO)CO	inactive	–
CC(C)OB(OC(C)C)OC(C)C	inactive	–
O=C(O)c1cccc(Cl)n1	inactive	–
C=C1CC/C=C(\C)CC[C@@H]2[C@@H]1CC2(C)C	inactive	–
O=C(O)c1ccco1	–	50 µM (active)
FC(F)(F)c1ccc(Cl)c(Cl)c1	inactive	–
CC1(C)[C@H](C=C(Cl)Cl)[C@H]1C(=O)OCc1cccc(Oc2ccccc2)c1	–	12.5 µM (active)
CC(C)N1C(=O)c2ccccc2C1=O	inactive	–
C1=COCCC1	inactive	–
CCCCCCCCCCCCCCCCCC(=O)OCCCCCCCCCCCCCC(C)C	–	77 µM (active)
CCOC(=O)CC1(C)OCC(C)O1 (stereo not given)	inactive	–
COC(=O)C(C)Oc1ccc(Oc2ncc(C(F)(F)F)cc2Cl)cc1 (stereo not given)	inactive	–
C[C@H](CCC(=O)O)[C@H]1CC[C@H]2[C@@H]3CC[C@@H]4C[C@H](O)CC[C@]4(C)[C@H]3CC[C@]12C	–	85.2 µM (active)
c1ccc2scnc2c1	inactive	–
CN(C)c1ccc(C=O)cc1	inactive	–
Brc1cc(Br)cc(Br)c1	inactive	–
CC(=O)CCC(=O)O	inactive	–
O=S(=O)(O)c1cc(O)c(O)c(S(=O)(=O)O)c1	inactive	–

SMILES	outcome	AC50
CC(=O)C1=C(C)[C@@H]2C[C@@]3(C1)[C@H](C)CC[C@H]3C2(C)C	–	88.1 µM (active)
NC(=O)NC(N)=O	inactive	–
CCCCCCCC1CCCC1=O (stereo not given)	inactive	–
C=C(C)C(=O)OCCC(F)(F)C(F)(F)C(F)(F)C(F)(F)C(F)(F)C(F)(F)C(F)(F)C(F)(F)F	inactive	–
CC/C=C/CCCCCCCCCCOC(C)=O	inactive	–
O=[N+]([O-])c1cc(N(CCO)CCO)ccc1NCCO	inactive	–
CCCCOCC(C)OCC(C)O (stereo not given)	inactive	–
CC1=CC[C@@H]2C[C@H]1C2(C)C	–	18.7 µM (active)
CCCCN(CCCC)CCCCCCN(CCCC)CCCC	inactive	–
c1ccc(Sc2ccccc2)cc1	–	83.4 µM (active)
NC(=O)c1c(Cl)cccc1Cl	inactive	–
C=C(C)C(=O)OCCC[Si](OC)(OC)OC	inactive	–
CC(O)COCC(C)O (stereo not given)	inactive	–
CC1=CC(O)CC(C)(C)C1 (stereo not given)	–	71.8 µM (active)
C1COCO1	inactive	–
C=CCS(=O)(=O)O	inactive	–
CC/C=C\CCCCO	–	50 µM (active)
CCCOC(=O)CC	inactive	–
CC(=O)c1cccnc1	inactive	–
CCOc1ccc(NC(C)=O)cc1	inactive	–
